{
  "source": "PubChem BioAssay (NCATS)",
  "note": "Records with an inconclusive call do not appear. A call without a number means that no potency is given here. Active and inactive are the calls of the source. Calls follow the shape of the dose curve; as a rule, active = well fitted inhibition curve with a large enough effect; inconclusive = small, poorly fitted or top-dose-only effect; inactive = no such curve, though single readings can be large or run the other way.",
  "data": [
    {"molecular_target": "Retinaldehyde dehydrogenase 3 (Homo sapiens) (UniProt P47895)", "test": "qHTS for Inhibitors of the Aldehyde Dehydrogenase Family (ALDH1A3) Primary screen (AID 2061315)", "details": "ALDH inhibition qHTS; series mostly up to 56 µM", "values": [
      {"smiles": "Cc1cccc(-n2cnc3cc(C(=O)NC4CCCC4)ccc32)c1", "Potency": "inactive"},
      {"smiles": "O=C(OCC#CCSc1nnc(-c2cccc3ccccc23)o1)c1cccc(C(F)(F)F)c1", "Potency": "inactive"},
      {"smiles": "Cc1ccc(C(=O)Oc2ccc(-c3nc4ccccc4[nH]3)cc2)cc1Br", "Potency": "inactive"},
      {"smiles": "C[C@H](Oc1cc(-n2cnc3ccc(CN4CCN(C)CC4)cc32)sc1C(N)=O)c1ccccc1C(F)(F)F", "Potency": "inactive"},
      {"smiles": "O=C(Cc1ccc(Cl)c(Cl)c1)Nc1ccc([S+](=O)([O-])Nc2ccc3[nH]ccc3c2)cc1", "Potency": "inactive"},
      {"smiles": "CS(=O)(=O)Nc1ccc(-c2nc(NCc3ccc(-c4ccnc(C(F)(F)F)c4)cc3)c3ccccc3n2)cc1", "Potency": "inactive"},
      {"smiles": "CC(=O)c1ccc(O[C@@H]2O[C@H](CO)[C@@H](O)[C@H](O)[C@H]2O)cc1", "Potency": "inactive"},
      {"smiles": "O=C(Nc1ccc(S(=O)(=O)Nc2nccs2)cc1)[C@@H]1CC[C@H](C(=O)c2ccccc2)C1", "Potency": "inactive"},
      {"smiles": "O=C(Cn1nc(-c2ccc3c(c2)OCO3)ccc1=O)NCCc1ccccc1", "Potency": "inactive"},
      {"smiles": "O=C(/C=C/c1ccc(Cl)cc1)Nc1cccc([S+](=O)([O-])Nc2ccccc2F)c1", "Potency": "inactive"},
      {"smiles": "CC(=O)Nc1sc2c(c1-c1cccc3c1sc1ccccc13)CCNC2", "Potency": "inactive"},
      {"smiles": "COc1cc(F)c(S(=O)(=O)N2CCCN(S(=O)(=O)c3ccc(N)cc3)CC2)c(F)c1", "Potency": "inactive"},
      {"smiles": "CCCn1c(-c2ccc(F)cc2)nc2c(NCCN3CCCCC3)nc(C)nc21", "Potency": "inactive"},
      {"smiles": "Cc1ccc(-c2ccc(=O)n(CC(=O)N(C)CCN(C)C)n2)cc1", "Potency": "inactive"},
      {"smiles": "O=C1CCCC2=C1C(c1cccc(F)c1)N=C(Nc1nc3ccccc3o1)N2", "note": "(stereo not given)", "Potency": "inactive"}
    ]}
  ]
}
